Shown are actives, neighbours in structure and some others; about 2% of the full set was active somewhere.
Rango-impB inh = qHTS Assay for Inhibitors of Rango (Ran-regulated importin-beta cargo) - Importin beta complex formation | Importin subunit beta-1 (Homo sapiens), Q14974 | Rango CFP/YFP FRET sensor + importin beta, 45 min | Potency, µM (top dose mostly 92.2 µM), for inactives: at the top dose inhibition of complex formation | actives 0.031% (n = 340,000) | AID 540263, 2011; calls by dose curve;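 further: 0% = DMSO wells and 100% = buffer wells lacking importin beta; nearly all actives have a fitted effect of over 15% in size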
Target sequence (Q14974 whole entry, looked up): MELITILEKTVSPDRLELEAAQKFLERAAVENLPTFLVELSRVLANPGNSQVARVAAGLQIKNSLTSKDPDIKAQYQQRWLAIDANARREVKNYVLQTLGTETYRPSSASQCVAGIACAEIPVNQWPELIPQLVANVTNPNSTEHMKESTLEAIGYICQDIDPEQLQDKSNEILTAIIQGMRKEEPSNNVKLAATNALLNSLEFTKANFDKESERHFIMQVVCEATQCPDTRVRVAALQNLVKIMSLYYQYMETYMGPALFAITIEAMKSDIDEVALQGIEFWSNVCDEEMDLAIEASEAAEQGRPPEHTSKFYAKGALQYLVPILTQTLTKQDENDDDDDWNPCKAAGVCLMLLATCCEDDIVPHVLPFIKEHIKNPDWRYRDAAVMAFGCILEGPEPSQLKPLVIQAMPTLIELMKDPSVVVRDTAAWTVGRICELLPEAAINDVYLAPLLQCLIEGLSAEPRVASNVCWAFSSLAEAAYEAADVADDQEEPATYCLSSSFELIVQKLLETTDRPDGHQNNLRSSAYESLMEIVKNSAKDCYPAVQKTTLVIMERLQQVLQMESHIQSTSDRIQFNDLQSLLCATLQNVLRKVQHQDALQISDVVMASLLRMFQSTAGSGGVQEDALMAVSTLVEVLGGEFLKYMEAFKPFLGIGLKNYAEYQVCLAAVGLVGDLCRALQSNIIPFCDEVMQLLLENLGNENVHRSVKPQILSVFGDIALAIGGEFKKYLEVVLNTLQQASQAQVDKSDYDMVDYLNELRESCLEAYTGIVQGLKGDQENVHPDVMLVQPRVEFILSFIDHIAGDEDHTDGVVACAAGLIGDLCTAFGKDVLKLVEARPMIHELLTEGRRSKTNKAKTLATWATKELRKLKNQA
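FRET biosensor Rango (snurportin 1 IBB between N-terminal EYFP and C-terminal Cerulean), 50 nM in PBS/1 mM DTT/0.02% Tween-20/0.1% BSA, preincubated 5 min RT with compound; 0.125 microM importin beta added, 45 min RT, CFP/YFP FRET ratio read.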
aSyn rescue = qHTS of alpha-syn Inhibitors. Yeast expressing alpha-synuclein, growth rescue, BacTiter-Glo, 24 h. Potency, µM (series often up to 46.1 µM), without a hit: top-dose growth rescue (activation), actives largely listed as activators. actives 0.14% (n = 370,000). AID 652106, 2013; further: % of control where 0% means no effect; nearly all actives have a fitted effect of over 65% in size
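Rescue of yeast growth: cells expressing toxic alpha-synuclein, induced in galactose at OD600 0.02, incubated with compound 24 h at 30 C. ATP luminescence quantified growth; inhibitors of toxicity appear as activators.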
Abeta yeast res = qHTS for compounds that reverse cellular toxicity of Amyloid beta (A-beta) peptide in yeast: Primary Screen; Potency, µM (top dose mostly 46.1 µM), hits mostly activators; yeast expressing A-beta42, growth rescue, OD600, 48 h; response scale: 0% DMSO, 100% iron-clioquinol control; actives 0.063% (n = 410,000); further: nearly all actives have a fitted effect of over 55% in size
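Yeast growth medium received pinned compounds, then yeast cells expressing toxic A-beta were added; plates incubated at 30 C for 48 hr. Growth read as absorbance at 600 nm, normalized to DMSO and equimolar FeCl3 plus clioquinol controls.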
S-ASM inh = Inhibitors of Secretory Acid Sphingomyelinase (S-ASM): qHTS | placental ASM, HMU-PC fluorogenic substrate, 60 min | Potency, µM (top dose mostly 57.5 µM), inactives show at the highest dose activity change, negative = inhibition, actives largely listed as inhibitors | actives 0.006% (n = 340,000)
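Human placenta-derived ASM preincubated with compound 10 min at room temperature, then reacted with 9 uM (final) fluorogenic HMU-PC substrate for 60 min at 37 C. Stop solution raises pH to 10; fluorescence read at Ex 386/Em 447 nm.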
TDP43 rescue = qHTS of TDP-43 Inhibitors; TDP-43 expressing yeast growth rescue, BacTiter-Glo, 24 h; Potency, µM (doses to about 46.1 µM), for the others: at the highest dose growth rescue (activation), usual class: activators; actives 1.8% (n = 410,000); further: % of control where 0% means no effect; nearly all actives have a fitted effect of over 50% in size
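Galactose-induced TDP-43 yeast, OD600=0.02, compound pinned; 24 hr, 30 deg C; BacTiter-Glo luminescence for growth. Inhibitors of TDP-43 toxicity read as activators.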
Rango dissoc inh = qHTS Assay for Inhibitors of RanGTP induced Rango (Ran-regulated importin-beta cargo) - Importin beta complex dissociation; Snurportin-1 (Homo sapiens) + GTP-binding nuclear protein Ran (Homo sapiens) + Importin …; Biochemical FRET Rango-importin beta, RanGTP-induced dissociation; Potency, µM (top dose mostly 46.1 µM), for inactives: top-dose activity change, negative = inhibition; actives 0.071% (n = 340,000); AID 540253, 2011; calls by dose curve; further: % of control where 0% means no effect; nearly all actives have a fitted effect of over 45% in size
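Recombinant Rango FRET biosensor (EYFP–snurportin 1 IBB–cerulean CFP10) at 0.1 uM premixed with 0.25 uM importin beta in PBS, 1 mM DTT, 0.02% Tween-20, 0.1% BSA. Compound added 5 min; RanGTP-RCC1 (0.6 uM Ran, 2 mM GTP, 0.2 uM RCC1) then triggers release, read at 45 min.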
Active calls of the source: *; i = inactive; ? = inconclusive; nt = not tested or not shown; [ ] = another dose, or the depositor's remark. Unless noted, the call rests on the fitted dose curve; in most records, active means well fitted curve in the direction sought with a large enough effect; inconclusive means small, poorly fitted or top-dose-only effect, or another doubt; inactive means no such curve, though single readings can be large; an effect the other way counts as inactive or inconclusive. Potency means the concentration at half of the fitted maximal effect.

SMILES | Rango-impB inh | aSyn rescue | Abeta yeast res | S-ASM inh | TDP43 rescue | Rango dissoc inh
CC1CCCCC1Nc1nc2ccc(Cl)cc2n2cnnc12 (stereo not given) | -2% | 10% | i | -21% | 13µM* | -6%
COc1ccc(Nc2ncc3c(n2)CCN(Cc2ccc(Br)s2)C3)c(OC)c1 | nt | nt | i | nt | 19%[9.22 µM] | nt
COC(=O)c1sccc1S(=O)(=O)N1CCN(c2cccc(C)c2)C(C)C1 (stereo not given) | nt | nt | i | nt | 14µM* | nt
CCOC(=O)c1cc(S(=O)(=O)N2CCN(c3cccc(C)c3C)CC2)[nH]n1 | nt | nt | ? | nt | 35µM* | nt
COC(=O)CC1Oc2ccc(C)cc2-n2cc(-c3ccc(F)cc3)nc21 (stereo not given) | nt | nt | i | nt | 6% | nt
Cc1c(/C=C(\C#N)C(=O)Nc2cccc(Cl)c2)c2ccccc2n1Cc1ccccc1Cl | nt | nt | i | nt | -2% | nt
Cc1cccc(N2C(=O)C(Oc3ccc(Cl)cc3Cl)C2C=O)c1C (stereo not given) | 3% | -51% | i | -2% | 16µM* | 18%
CCCCN=C1NN=C(c2ccc3c(c2)OCCO3)CS1 | 1% | 5% | i | -3% | 17% | -7%

Compound activity deposited in PubChem BioAssay by National Center for Advancing Translational Sciences (NCATS).
